Data reported in publication PMC7862700, “An all-to-all approach to the identification of sequence-specific readers for epigenetic DNA modifications on cytosine”.

Columns and labels:
Experiment in all cases: DAPPL (digital affinity profiling via proximity ligation, sequencing); 10 mM Tris-HCl pH 7.5, 50 mM NaCl, 1 mM DTT, 4% glycerol, room temperature, 30 min; GST-TFs on glutathione beads, 16-mer random dsDNA library, 0.1% formaldehyde crosslink after washing; high values mean tight binding
Settings in all cases: protein: recombinant; tags: N-terminal GST; dsDNA, one strand shown
FLI1 = molecular target: T1, FLI1 (Homo sapiens, UniProt Q01543 1-452)
T1 sequence: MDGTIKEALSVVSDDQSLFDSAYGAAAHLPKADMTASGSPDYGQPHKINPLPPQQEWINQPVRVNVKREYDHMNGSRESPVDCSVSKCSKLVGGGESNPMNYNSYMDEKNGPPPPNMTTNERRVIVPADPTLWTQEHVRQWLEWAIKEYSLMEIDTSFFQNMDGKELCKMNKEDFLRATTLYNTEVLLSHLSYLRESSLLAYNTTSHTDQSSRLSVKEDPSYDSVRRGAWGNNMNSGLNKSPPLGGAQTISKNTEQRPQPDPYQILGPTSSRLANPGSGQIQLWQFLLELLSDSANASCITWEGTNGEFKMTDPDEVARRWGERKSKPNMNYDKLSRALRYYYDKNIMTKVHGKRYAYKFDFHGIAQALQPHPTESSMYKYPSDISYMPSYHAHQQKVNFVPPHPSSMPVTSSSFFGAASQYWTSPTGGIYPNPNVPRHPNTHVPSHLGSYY
How it was run: (§1)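 Pools were built from human transcription factors expressed in yeast as GST fusions, captured on glutathione beads and DNA-barcoded, along with a tag-only sample. Incubation with 200 nmole of a 16-mer random double-stranded DNA library lasted 30 min at room temperature in Tris/NaCl/DTT/glycerol buffer, and was followed by washing, 0.1% formaldehyde crosslinking, proximity ligation, PCR amplification and Illumina NextSeq500 sequencing. Binding signal is the quotient of each hexamer's read frequency for a factor and its frequency for the tag-only sample.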

ELK1 = molecular target: T2, ELK1 (Homo sapiens, UniProt P19419 1-428)
T2 sequence: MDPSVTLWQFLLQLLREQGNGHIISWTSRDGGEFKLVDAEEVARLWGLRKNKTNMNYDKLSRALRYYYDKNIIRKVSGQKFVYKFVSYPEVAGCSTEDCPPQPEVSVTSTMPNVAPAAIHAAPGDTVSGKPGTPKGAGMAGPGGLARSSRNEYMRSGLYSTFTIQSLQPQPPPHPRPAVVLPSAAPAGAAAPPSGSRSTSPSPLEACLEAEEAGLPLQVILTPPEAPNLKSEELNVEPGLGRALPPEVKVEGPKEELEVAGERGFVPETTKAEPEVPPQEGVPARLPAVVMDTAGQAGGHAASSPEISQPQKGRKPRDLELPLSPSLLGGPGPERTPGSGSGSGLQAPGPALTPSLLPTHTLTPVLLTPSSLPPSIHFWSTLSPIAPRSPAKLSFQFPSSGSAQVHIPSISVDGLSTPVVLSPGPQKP
How it was run: as §1

GABPA = molecular target: T3, GABPA (Homo sapiens, UniProt Q06546 1-454)
T3 sequence: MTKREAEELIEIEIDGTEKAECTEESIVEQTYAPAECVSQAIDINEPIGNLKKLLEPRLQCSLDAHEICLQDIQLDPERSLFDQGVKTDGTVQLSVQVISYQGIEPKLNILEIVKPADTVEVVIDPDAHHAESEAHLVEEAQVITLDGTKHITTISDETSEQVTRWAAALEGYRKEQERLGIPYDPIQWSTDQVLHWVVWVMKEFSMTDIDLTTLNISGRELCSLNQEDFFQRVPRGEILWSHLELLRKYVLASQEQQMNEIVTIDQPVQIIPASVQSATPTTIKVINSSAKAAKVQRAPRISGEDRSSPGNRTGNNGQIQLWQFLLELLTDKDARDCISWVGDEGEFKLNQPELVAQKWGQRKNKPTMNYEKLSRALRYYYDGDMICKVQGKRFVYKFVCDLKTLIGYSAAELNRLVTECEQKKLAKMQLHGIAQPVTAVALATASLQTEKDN
How it was run: as §1

ERG = molecular target: T4, ERG (Homo sapiens, UniProt P11308 1-479)
T4 sequence: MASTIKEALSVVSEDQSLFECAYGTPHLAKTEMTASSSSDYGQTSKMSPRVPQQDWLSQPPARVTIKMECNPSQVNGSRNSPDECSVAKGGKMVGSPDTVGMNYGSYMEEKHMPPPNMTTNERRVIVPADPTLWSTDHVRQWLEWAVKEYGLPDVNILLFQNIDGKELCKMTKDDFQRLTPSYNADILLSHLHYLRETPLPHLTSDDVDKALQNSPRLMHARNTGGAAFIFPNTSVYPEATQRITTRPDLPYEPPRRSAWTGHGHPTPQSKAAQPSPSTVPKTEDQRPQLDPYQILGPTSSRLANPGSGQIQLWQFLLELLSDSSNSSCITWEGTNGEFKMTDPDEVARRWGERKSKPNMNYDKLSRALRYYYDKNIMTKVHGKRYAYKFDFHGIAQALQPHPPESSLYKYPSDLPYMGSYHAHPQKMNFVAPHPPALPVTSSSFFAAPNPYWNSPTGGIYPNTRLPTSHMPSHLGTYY
How it was run: as §1

ELF1 = ELF1 (Homo sapiens, UniProt P32519 1-619)
How it was run: as §1

EHF = molecular target: T5, EHF (Homo sapiens, UniProt Q9NZC4 1-300)
T5 sequence: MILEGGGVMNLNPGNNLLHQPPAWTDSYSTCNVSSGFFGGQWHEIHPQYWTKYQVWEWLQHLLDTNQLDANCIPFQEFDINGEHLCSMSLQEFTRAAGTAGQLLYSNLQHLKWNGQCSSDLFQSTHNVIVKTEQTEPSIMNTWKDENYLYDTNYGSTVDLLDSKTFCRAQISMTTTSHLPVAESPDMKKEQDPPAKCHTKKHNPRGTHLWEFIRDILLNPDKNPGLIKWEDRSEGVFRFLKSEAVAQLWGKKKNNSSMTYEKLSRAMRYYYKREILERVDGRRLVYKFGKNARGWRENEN
How it was run: as §1

SPI1 = SPI1 (Homo sapiens, UniProt P17947 1-270)
How it was run: as §1

SPIB = SPIB (Homo sapiens, UniProt Q01892 1-262)
How it was run: as §1

ELK3 = molecular target: T6, ELK3 (Homo sapiens, UniProt P41970 1-407)
T6 sequence: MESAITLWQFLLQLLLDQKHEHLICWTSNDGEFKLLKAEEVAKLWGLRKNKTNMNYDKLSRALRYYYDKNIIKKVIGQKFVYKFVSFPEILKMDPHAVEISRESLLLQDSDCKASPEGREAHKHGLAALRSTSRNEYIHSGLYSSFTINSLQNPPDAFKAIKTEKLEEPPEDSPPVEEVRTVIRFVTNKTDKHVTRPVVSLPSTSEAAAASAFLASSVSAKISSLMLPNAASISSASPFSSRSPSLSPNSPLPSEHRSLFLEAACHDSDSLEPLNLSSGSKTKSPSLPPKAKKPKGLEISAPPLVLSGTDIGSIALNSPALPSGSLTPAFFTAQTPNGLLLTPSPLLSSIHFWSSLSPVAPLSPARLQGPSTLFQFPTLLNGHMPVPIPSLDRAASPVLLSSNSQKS
How it was run: as §1

ELF1, sequence (P32519 whole entry): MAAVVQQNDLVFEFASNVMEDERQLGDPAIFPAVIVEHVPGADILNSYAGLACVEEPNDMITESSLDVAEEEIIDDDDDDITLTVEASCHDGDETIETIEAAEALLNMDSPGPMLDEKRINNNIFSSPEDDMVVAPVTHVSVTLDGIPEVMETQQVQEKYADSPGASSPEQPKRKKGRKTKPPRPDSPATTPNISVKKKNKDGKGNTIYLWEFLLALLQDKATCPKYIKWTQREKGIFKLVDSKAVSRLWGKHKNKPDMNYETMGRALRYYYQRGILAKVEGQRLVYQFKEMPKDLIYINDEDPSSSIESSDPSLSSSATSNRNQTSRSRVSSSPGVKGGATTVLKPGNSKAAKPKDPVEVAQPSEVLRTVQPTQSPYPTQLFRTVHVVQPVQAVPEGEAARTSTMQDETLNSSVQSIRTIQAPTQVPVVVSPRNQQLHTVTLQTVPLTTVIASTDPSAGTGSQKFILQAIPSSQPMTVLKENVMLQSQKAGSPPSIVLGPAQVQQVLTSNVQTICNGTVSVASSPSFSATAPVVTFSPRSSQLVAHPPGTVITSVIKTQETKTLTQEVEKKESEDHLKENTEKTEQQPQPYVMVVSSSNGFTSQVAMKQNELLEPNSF
SPIB, sequence (Q01892 whole entry): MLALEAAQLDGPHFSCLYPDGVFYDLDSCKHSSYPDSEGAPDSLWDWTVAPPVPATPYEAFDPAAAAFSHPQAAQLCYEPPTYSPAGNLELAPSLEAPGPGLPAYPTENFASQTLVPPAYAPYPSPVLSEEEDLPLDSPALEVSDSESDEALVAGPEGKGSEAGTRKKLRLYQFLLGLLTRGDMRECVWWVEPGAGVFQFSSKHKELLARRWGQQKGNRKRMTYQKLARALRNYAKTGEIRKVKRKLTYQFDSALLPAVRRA

ACCGCC
binding signal (FLI1): 1.38 fold enrichment (6-mer frequency, TF over GST control) | binding signal (ELK1): 1.23 fold enrichment (6-mer frequency, TF over GST control) | binding signal (GABPA): 1.35 fold enrichment (6-mer frequency, TF over GST control) | binding signal (ERG): 1.27 fold enrichment (6-mer frequency, TF over GST control) | binding signal (ELF1): 1.29 fold enrichment (6-mer frequency, TF over GST control) | binding signal (EHF): 1.36 fold enrichment (6-mer frequency, TF over GST control) | binding signal (SPI1): 1.19 fold enrichment (6-mer frequency, TF over GST control) | binding signal (SPIB): 1.13 fold enrichment (6-mer frequency, TF over GST control) | binding signal (ELK3): 1.3 fold enrichment (6-mer frequency, TF over GST control)

CCAAAT
binding signal (FLI1): 1.02 fold enrichment (6-mer frequency, TF over GST control) | binding signal (ELK1): 1.1 fold enrichment (6-mer frequency, TF over GST control) | binding signal (GABPA): 1.01 fold enrichment (6-mer frequency, TF over GST control) | binding signal (ERG): 1.1 fold enrichment (6-mer frequency, TF over GST control) | binding signal (ELF1): 1.16 fold enrichment (6-mer frequency, TF over GST control) | binding signal (EHF): 1.05 fold enrichment (6-mer frequency, TF over GST control) | binding signal (SPI1): 1.09 fold enrichment (6-mer frequency, TF over GST control) | binding signal (SPIB): 1.04 fold enrichment (6-mer frequency, TF over GST control)

ATATAT
binding signal (FLI1): 1.47 fold enrichment (6-mer frequency, TF over GST control) | binding signal (ELK1): 1.38 fold enrichment (6-mer frequency, TF over GST control) | binding signal (GABPA): 1.44 fold enrichment (6-mer frequency, TF over GST control) | binding signal (ERG): 1.38 fold enrichment (6-mer frequency, TF over GST control) | binding signal (ELF1): 1.47 fold enrichment (6-mer frequency, TF over GST control) | binding signal (EHF): 1.4 fold enrichment (6-mer frequency, TF over GST control) | binding signal (SPI1): 1.37 fold enrichment (6-mer frequency, TF over GST control) | binding signal (SPIB): 1.42 fold enrichment (6-mer frequency, TF over GST control) | binding signal (ELK3): 1.4 fold enrichment (6-mer frequency, TF over GST control)

GCTATG
binding signal (FLI1): 1.16 fold enrichment (6-mer frequency, TF over GST control) | binding signal (ELK1): 1.13 fold enrichment (6-mer frequency, TF over GST control) | binding signal (GABPA): 1.26 fold enrichment (6-mer frequency, TF over GST control) | binding signal (ERG): 1.11 fold enrichment (6-mer frequency, TF over GST control) | binding signal (ELF1): 1.22 fold enrichment (6-mer frequency, TF over GST control) | binding signal (EHF): 1.21 fold enrichment (6-mer frequency, TF over GST control) | binding signal (SPI1): 1.13 fold enrichment (6-mer frequency, TF over GST control) | binding signal (SPIB): 1.31 fold enrichment (6-mer frequency, TF over GST control) | binding signal (ELK3): 1.15 fold enrichment (6-mer frequency, TF over GST control)

AGACTT
binding signal (FLI1): 1.09 fold enrichment (6-mer frequency, TF over GST control) | binding signal (ELK1): 1.04 fold enrichment (6-mer frequency, TF over GST control) | binding signal (GABPA): 1.03 fold enrichment (6-mer frequency, TF over GST control) | binding signal (ERG): 1.09 fold enrichment (6-mer frequency, TF over GST control) | binding signal (ELF1): 1.01 fold enrichment (6-mer frequency, TF over GST control) | binding signal (EHF): 1.08 fold enrichment (6-mer frequency, TF over GST control) | binding signal (SPI1): 1.09 fold enrichment (6-mer frequency, TF over GST control) | binding signal (SPIB): 1.04 fold enrichment (6-mer frequency, TF over GST control)

CTAGTA
binding signal (FLI1): 1.08 fold enrichment (6-mer frequency, TF over GST control) | binding signal (ELK1): 1.03 fold enrichment (6-mer frequency, TF over GST control) | binding signal (GABPA): 1.08 fold enrichment (6-mer frequency, TF over GST control) | binding signal (ERG): 1.06 fold enrichment (6-mer frequency, TF over GST control) | binding signal (ELF1): 1.15 fold enrichment (6-mer frequency, TF over GST control) | binding signal (EHF): 1.08 fold enrichment (6-mer frequency, TF over GST control) | binding signal (SPI1): 1.13 fold enrichment (6-mer frequency, TF over GST control) | binding signal (SPIB): 1.1 fold enrichment (6-mer frequency, TF over GST control) | binding signal (ELK3): 1.17 fold enrichment (6-mer frequency, TF over GST control)

CGAAAA
binding signal (FLI1): 1.07 fold enrichment (6-mer frequency, TF over GST control) | binding signal (ELK1): 1.07 fold enrichment (6-mer frequency, TF over GST control) | binding signal (GABPA): 1.17 fold enrichment (6-mer frequency, TF over GST control) | binding signal (ERG): 1.06 fold enrichment (6-mer frequency, TF over GST control) | binding signal (ELF1): 1.05 fold enrichment (6-mer frequency, TF over GST control) | binding signal (EHF): 1.14 fold enrichment (6-mer frequency, TF over GST control) | binding signal (SPI1): 1.1 fold enrichment (6-mer frequency, TF over GST control) | binding signal (SPIB): 1.04 fold enrichment (6-mer frequency, TF over GST control) | binding signal (ELK3): 1.01 fold enrichment (6-mer frequency, TF over GST control)
